According to PubChem BioAssay (NCI):
Compounds without any hit were thinned out: in the full panel of roughly 79,000, 15% have a hit. A number with no mark means an inactive call. Active and inactive are the calls of the source. Rule as the data show it: active = growth inhibition above about 70%; inactive = the rest.

Assays:
[1] = NCI Yeast Anticancer Drug Screen. Data for the rad52 strain (AID 147);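 also: 0% = growth of vehicle-treated control cultures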; details: S. cerevisiae rad52 mutant growth inhibition, stronger effect = higher value
Procedure, shortened: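 The repair-mutant yeast strain was incubated with compounds, then growth was read and inhibition derived relative to vehicle.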

[2] = NCI Yeast Anticancer Drug Screen. Data for the wt1 strain (AID 149);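 also: 0% = growth of vehicle-treated wt1 cultures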; details: S. cerevisiae wt1 strain (SPY 50644) growth inhibition, stronger effect = higher value
Procedure, shortened: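 Measured: growth of wt1 yeast under compound versus vehicle treatment, reported as inhibition.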

[3] = NCI Yeast Anticancer Drug Screen. Data for the rad50EPP+ strain (AID 151);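 also: 0% = growth of vehicle-treated control cultures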; details: S. cerevisiae rad50 mutant strain, stronger effect = higher value
Procedure, shortened: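 Vehicle-normalised growth inhibition; rad50EPP+ yeast strain, altered in DNA damage repair, compound-treated.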

[4] = NCI Yeast Anticancer Drug Screen. Data for the mgt1 strain (AID 153); details: S. cerevisiae mgt1 mutant growth inhibition, stronger effect = higher value
Procedure, shortened: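 Vehicle-normalized growth inhibition is determined in mgt1 yeast, a strain selected for a defined alteration in DNA repair or cell cycle control.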

[5] = NCI Yeast Anticancer Drug Screen. Data for the rad50 strain (AID 155);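 also: 0% = growth of vehicle-only cultures of the same strain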; details: S. cerevisiae rad50 strain growth inhibition, stronger effect = higher value
Procedure, shortened: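 Growth of the mutant yeast was measured after compound exposure and referenced to vehicle-treated cultures.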

[6] = NCI Yeast Anticancer Drug Screen. Data for the mec2-1 strain (AID 157); details: S. cerevisiae mec2-1 strain, stronger effect = higher value
Procedure, shortened: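 Mutant yeast (mec2-1) grown with compound; growth inhibition relative to vehicle control reported.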

[7] = NCI Yeast Anticancer Drug Screen. Data for the rad14 strain (AID 159);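 also: 0% = growth of vehicle-treated control cultures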; details: S. cerevisiae rad14 strain growth inhibition, stronger effect = higher value
Procedure, shortened: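 Here, inhibition of yeast growth was measured after compound exposure, using a strain with a genetic defect in DNA damage repair and vehicle-treated cultures as the reference.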

[8] = NCI Yeast Anticancer Drug Screen. Data for the sgs1 mgt1 strain (AID 161);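 also: 0% = growth of cultures given vehicle only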; details: S. cerevisiae sgs1 mgt1 strain, stronger effect = higher value
Procedure, shortened: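 Percent growth inhibition was derived by comparing compound-exposed mutant yeast with vehicle-exposed cultures. The strain carries alterations in DNA damage repair.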

[9] = NCI Yeast Anticancer Drug Screen. Data for the CLN2oe strain (AID 163);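 also: 0% = growth of vehicle-only control cultures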; details: S. cerevisiae CLN2oe strain, stronger effect = higher value
Procedure, shortened: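 Compounds are applied to yeast harbouring a defined cell-cycle control change; reduced growth compared with vehicle-treated controls gives the value.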

[10] = NCI Yeast Anticancer Drug Screen. Data for the cln2 rad14 strain (AID 165);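 also: 0% = growth equal to vehicle treated cultures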; details: S. cerevisiae cln2 rad14 strain, stronger effect = higher value
Procedure, shortened: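 Readout is yeast growth inhibition versus vehicle-treated controls, using a strain with cln2 and rad14 alterations exposed to compound.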

[11] = NCI Yeast Anticancer Drug Screen. Data for the bub3 strain (AID 167); details: S. cerevisiae bub3 mutant strain, stronger effect = higher value
Procedure, shortened: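 Whole-cell yeast assay. The mutant strain was incubated with compounds, and growth inhibition was determined by comparison with vehicle-treated cells.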

[12] = NCI Yeast Anticancer Drug Screen. Data for the wt2 strain (AID 169);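 also: 0% = growth of vehicle-treated yeast cultures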; details: S. cerevisiae wt2 strain growth inhibition, stronger effect = higher value
Procedure, shortened: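 Against vehicle-treated controls, the growth of yeast exposed to each compound was compared, and the inhibition was recorded.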

[13] = NCI Yeast Anticancer Drug Screen. Data for the mlh1 strain (AID 171);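 also: 0% = growth of vehicle-treated control cultures of the same strain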; details: S. cerevisiae mlh1 strain growth inhibition, stronger effect = higher value
Procedure, shortened: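 Measured: yeast growth. Reference: vehicle-treated controls. Organism: strain with a defined alteration affecting DNA damage repair or cell cycle control, treated with compound.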

[14] = NCI Yeast Anticancer Drug Screen. Data for the sgs1 strain (AID 173);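 also: 0% = growth of vehicle-only control cultures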; details: S. cerevisiae sgs1 mutant, stronger effect = higher value
Procedure, shortened: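 Each compound was added to cultures of the altered yeast strain. Growth was recorded, and inhibition was derived by comparison with vehicle controls.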

[15] = NCI Yeast Anticancer Drug Screen. Data for the mlh1 rad18 strain (AID 175); details: S. cerevisiae mlh1 rad18 strain growth inhibition, stronger effect = higher value
Procedure, shortened: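 Genetically defined yeast (DNA repair-deficient) exposed to compounds; growth inhibition determined relative to vehicle.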

[16] = at 5.0 µM (retest, dose inferred, filed as 0.5)
[17] = at 50.0 µM (retest, dose inferred, filed as 5.0)

## NNC(=S)Nc1cccc(Cl)c1
[1]; at 1.2 µM
  growth inhibition: -16%
[1]; at 3.7 µM
  growth inhibition: -26%
[1]; at 11.0 µM
  growth inhibition: -16%
[1]; at 33.0 µM
  growth inhibition: 6%
[1]; at 100.0 µM
  growth inhibition: 79% (active)
[2]; at 1.2 µM
  growth inhibition: -8%
[2]; at 3.7 µM
  growth inhibition: -8%
[2]; at 11.0 µM
  growth inhibition: -14%
[2]; at 33.0 µM
  growth inhibition: 14%
[2]; at 100.0 µM
  growth inhibition: 86% (active)
[3]; at 1.2 µM
  growth inhibition: -29%
[3]; at 3.7 µM
  growth inhibition: -28%
[3]; at 11.0 µM
  growth inhibition: -31%
[3]; at 33.0 µM
  growth inhibition: -55%
[3]; at 100.0 µM
  growth inhibition: -47%
[4]; at 1.2 µM
  growth inhibition: -18%
[4]; at 3.7 µM
  growth inhibition: -19%
[4]; at 11.0 µM
  growth inhibition: 20%
[4]; at 33.0 µM
  growth inhibition: 68%
[4]; at 100.0 µM
  growth inhibition: 97% (active)
[5]; at 1.2 µM
  growth inhibition: -33%
[5]; at 3.7 µM
  growth inhibition: -36%
[5]; [16]
  growth inhibition: 58%
[5]; at 11.0 µM
  growth inhibition: -20%
[5]; at 33.0 µM
  growth inhibition: 27%
[5]; [17]
  growth inhibition: 58%
[5]; at 50.0 µM
  growth inhibition: 76% (active)
[5]; at 100.0 µM
  growth inhibition: 92% (active)
[6]; at 1.2 µM
  growth inhibition: -54%
[6]; at 3.7 µM
  growth inhibition: -41%
[6]; [16]
  growth inhibition: 63%
[6]; at 11.0 µM
  growth inhibition: -40%
[6]; at 33.0 µM
  growth inhibition: -5%
[6]; [17]
  growth inhibition: 58%
[6]; at 50.0 µM
  growth inhibition: 78.6% (active)
[6]; at 100.0 µM
  growth inhibition: 91% (active)
[7]; at 1.2 µM
  growth inhibition: -27%
[7]; at 3.7 µM
  growth inhibition: -25%
[7]; at 11.0 µM
  growth inhibition: -28%
[7]; at 33.0 µM
  growth inhibition: 26%
[7]; at 100.0 µM
  growth inhibition: 95% (active)
[8]; [16]
  growth inhibition: 9%
[8]; [17]
  growth inhibition: 97% (active)
[9]; at 1.2 µM
  growth inhibition: 0%
[9]; at 3.7 µM
  growth inhibition: 15%
[9]; at 11.0 µM
  growth inhibition: -3%
[9]; at 33.0 µM
  growth inhibition: 3%
[9]; at 100.0 µM
  growth inhibition: 71% (active)
[10]; [16]
  growth inhibition: 66%
[10]; [17]
  growth inhibition: 96% (active)
[11]; at 1.2 µM
  growth inhibition: -12%
[11]; at 3.7 µM
  growth inhibition: -9%
[11]; [16]
  growth inhibition: 31%
[11]; at 11.0 µM
  growth inhibition: -9%
[11]; at 33.0 µM
  growth inhibition: 35%
[11]; [17]
  growth inhibition: 95% (active)
[11]; at 100.0 µM
  growth inhibition: 90% (active)
[12]; at 1.2 µM
  growth inhibition: -27%
[12]; at 3.7 µM
  growth inhibition: -23%
[12]; at 11.0 µM
  growth inhibition: -25%
[12]; at 33.0 µM
  growth inhibition: 8%
[12]; at 100.0 µM
  growth inhibition: 87% (active)
[13]; at 1.2 µM
  growth inhibition: -6%
[13]; at 3.7 µM
  growth inhibition: -17%
[13]; at 11.0 µM
  growth inhibition: -8%
[13]; at 33.0 µM
  growth inhibition: 45%
[13]; at 100.0 µM
  growth inhibition: 95% (active)
[14]; at 1.2 µM
  growth inhibition: -18%
[14]; at 3.7 µM
  growth inhibition: -22%
[14]; at 11.0 µM
  growth inhibition: -8%
[14]; at 33.0 µM
  growth inhibition: 32%
[14]; at 100.0 µM
  growth inhibition: 89% (active)
[15]; [16]
  growth inhibition: 40%
[15]; [17]
  growth inhibition: 54%
[15]; at 50.0 µM
  growth inhibition: 75.1% (active)

## CC(=O)[C@]1(O)Cc2c(O)c3c(c(O)c2[C@@H](OC2CC(N)C(O)C(C)O2)C1)C(=O)c1c(OCc2ccccc2)cccc1C3=O (stereo not given in full)
[1]; at 1.2 µM
  growth inhibition: 21%
[1]; at 3.7 µM
  growth inhibition: 40%
[1]; at 11.0 µM
  growth inhibition: 59%
[1]; at 33.0 µM
  growth inhibition: 79% (active)
[1]; at 100.0 µM
  growth inhibition: 94% (active)
[2]; at 1.2 µM
  growth inhibition: -9%
[2]; at 3.7 µM
  growth inhibition: -4%
[2]; at 11.0 µM
  growth inhibition: 5%
[2]; at 33.0 µM
  growth inhibition: -4%
[2]; at 100.0 µM
  growth inhibition: 7%
[3]; at 1.2 µM
  growth inhibition: 18%
[3]; at 3.7 µM
  growth inhibition: 21%
[3]; at 11.0 µM
  growth inhibition: 28%
[3]; at 33.0 µM
  growth inhibition: 46%
[3]; at 100.0 µM
  growth inhibition: 65%
[4]; at 1.2 µM
  growth inhibition: -2%
[4]; at 3.7 µM
  growth inhibition: 8%
[4]; at 11.0 µM
  growth inhibition: 5%
[4]; at 33.0 µM
  growth inhibition: 14%
[4]; at 100.0 µM
  growth inhibition: 43%
[5]; at 1.2 µM
  growth inhibition: 14%
[5]; at 3.7 µM
  growth inhibition: 24%
[5]; [16]
  growth inhibition: 9%
[5]; at 11.0 µM
  growth inhibition: 44%
[5]; at 33.0 µM
  growth inhibition: 71% (active)
[5]; [17]
  growth inhibition: 83% (active)
[5]; at 50.0 µM
  growth inhibition: 72.8% (active)
[5]; at 100.0 µM
  growth inhibition: 92% (active)
[6]; at 1.2 µM
  growth inhibition: 4%
[6]; at 3.7 µM
  growth inhibition: -10%
